Source: PubChem BioAssay (Tox21)
Inconclusive results are not listed. The source made the active and inactive calls. Unless noted, calls come from the whole dose curve; as a rule, active = well fitted curve in the direction sought with a large enough effect in the repeat runs; inconclusive = weak or mixed curves; inactive = no such curve, though single readings can be large; an effect the other way counts as inactive or inconclusive.

Tests used:
[1] = qHTS assay to identify small molecule agonists of the estrogen receptor alpha (ER-alpha) signaling pathway in the presence of an antagonist - cell viability counter screen (AID 1259386);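 note: cells exposed to compounds for 22 h at 37 °C before the viability read; nearly all actives have a fitted effect of over 30% in size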; note: potency is the fitted concentration of half-maximal effect
Method in brief: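 VM7Luc4E2 cells (endogenous full-length ER-alpha, 4×ERE-luciferase) were held 5 days in phenol red-free medium with 10% charcoal-stripped FBS, plated, then given 10.0nM ICI-182,780 and compounds at 15 concentrations for 22hr at 37C; viability read by CellTiter-Fluor fluorescence.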

[2] = biological target: Progesterone receptor (Homo sapiens) (UniProt P06401); assay: qHTS assay to identify small molecule agonists of the progesterone receptor (PR) signaling pathway (AID 1346784; calls by dose curve; note: nearly all actives have a fitted effect of over 30% in size)
Method in brief: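 The screen uses PR-UAS-bla HEK 293T cells in charcoal-stripped serum (2%). Compounds are applied for 16 hr at 37C after a 6 hr pre-incubation, and reporter activity is detected with a FRET beta-lactamase substrate after 2 hr at room temperature.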

[3] = qHTS assay to identify small molecule antagonists of the progesterone receptor (PR) signaling pathway - cell viability counter screen (AID 1346798); note: nearly all actives have a fitted effect of over 50% in size; note: potency is the fitted concentration of half-maximal effect
Method in brief: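 Viability was determined by ATP-based luminescence (CellTiter-Glo) in PR-UAS-bla HEK293T cells cultured in 2% charcoal-stripped serum and incubated 16 hr with compounds under R5020 stimulation.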

[4] = qHTS assay to identify small molecule agonists of the progesterone receptor (PR) signaling pathway - cell viability counter screen (AID 1346799; calls by dose curve; note: nearly all actives have a fitted effect of over 45% in size; note: potency is the fitted concentration of half-maximal effect)
Method in brief: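 Viability was scored by ATP luminescence (CellTiter-Glo, 30 min, room temperature) in the same wells used for the reporter readout, after 16 hr compound exposure of PR-UAS-bla HEK293T cells.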

[5] = qHTS assay to identify small molecule antagonists of the TGF-beta/Smad signaling pathway - cell viability counter screen (AID 1346824); note: nearly all actives have a fitted effect of over 50% in size; note: potency is the fitted concentration of half-maximal effect
Method in brief: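 Cytotoxicity counter-screen run in the same wells as the beta-lactamase Smad reporter read: CellTiter-Glo luminescence after 30 min at room temperature. HEK 293T SBE-bla cells had 5 hr compound exposure at 37 C with TGF-beta1 (0.25 ng/mL stock).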

[6] = qHTS assay to identify small molecule agonists of the TGF-beta/Smad signaling pathway - cell viability counter screen (AID 1346829); note: nearly all actives have a fitted effect of over 45% in size; note: potency is the fitted concentration of half-maximal effect
Method in brief: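 Here the cytotoxicity of library compounds is measured in SBE-bla HEK 293T cells treated for 5 hr, using CellTiter-Glo added to wells already read for the beta-lactamase reporter.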

[7] = biological target: Thyrotropin-releasing hormone receptor (Homo sapiens) (UniProt P34981); assay: qHTS assay to identify small molecule antagonists of the thyrotropin-releasing hormone receptor (TRHR) signaling pathway (AID 1346877; active = well fitted inhibition curve with a large enough effect in the repeat runs, not every such curve was filed as active; note: potency is the fitted concentration of half-maximal effect)
Method in brief: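 TRHR-expressing HEK293 cells were seeded, cultured 18 h at 37 °C, then loaded with calcium dye for 2 h. Compounds were pre-incubated 5 min at room temperature before 1 nM TRH (final) was added, and kinetic fluorescence was recorded for 3 min.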

[8] = biological target: Thyrotropin-releasing hormone receptor (Homo sapiens) (UniProt P34981); assay: qHTS assay to identify small molecule agonists of the thyrotropin-releasing hormone receptor (TRHR) signaling pathway (AID 1346891; calls by dose curve; note: potency is the fitted concentration of half-maximal effect; for activation: series mostly up to about 58 µM)
Method in brief: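 Kinetic fluorescence (3 min, 1 s intervals) reported intracellular calcium after compound transfer onto TRHR-Hek293 cells pre-loaded with dye for 2 h at 37 °C.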

[9] = Caspase-3/7 induction in HepG2 cells by small molecules, qHTS assay (AID 1346978); note: nearly all actives have a fitted effect of over 15% in size; note: potency is the fitted concentration of half-maximal effect
Method in brief: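 Caspase-3/7 induction was measured by Caspase-Glo 3/7 luminescence (30 min, room temperature) after a 17 hr compound exposure of wild-type HepG2 cells seeded at 2,000 per well and pre-incubated 5 hr.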

[10] = Caspase-3/7 induction in CHO-K1 cells by small molecules, qHTS cell viability counter screen (AID 1346979); note: nearly all actives have a fitted effect of over 35% in size; note: potency is the fitted concentration of half-maximal effect
Method in brief: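 Seeding: 1,500 CHO-K1 cells/well. Rest: 5hr, 37C. Treatment: compounds in DMSO, 16hr. Read: CellTiter-Fluor, 1hr, fluorescence.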

[11] = Caspase-3/7 induction in CHO-K1 cells by small molecules, qHTS assay (AID 1346980); note: nearly all actives have a fitted effect of over 15% in size; note: potency is the fitted concentration of half-maximal effect
Method in brief: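 Luminescent Caspase-Glo 3/7 read (30min, room temperature) quantified apoptosis induction. Cells were wild-type CHO-K1, treated with compound for 17hr at 37 C and 5% CO2.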

[12] = Caspase-3/7 induction in HepG2 cells by small molecules, qHTS cell viability counter screen (AID 1346981); note: nearly all actives have a fitted effect of over 30% in size; note: potency is the fitted concentration of half-maximal effect
Method in brief: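 Wild-type HepG2 cells (2,000/well) were allowed to settle for 5 hr at 37 C, 5% CO2, then dosed with compounds in DMSO by pin transfer. After 16 hr at 37 C, CellTiter-Fluor was added and fluorescence read 1 hr later.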

[13] = biological target: Nuclear receptor subfamily 1 group I member 2 (Homo sapiens) (UniProt O75469); assay: Human pregnane X receptor (PXR) small molecule agonists, qHTS assay (AID 1346982); note: nearly all actives have a fitted effect of over 35% in size; note: potency is the fitted concentration of half-maximal effect
Method in brief: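 PXR-Luc HepG2 cells (CYP3A4 promoter-driven luciferase) were seeded in medium with 5% charcoal-stripped FBS, left 5 hr at 37 C, then exposed to compounds in DMSO for 24 hr. Luminescence was read after ONE-Glo addition.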

[14] = biological target: Acetylcholinesterase (Homo sapiens) (UniProt P22303); assay: Acetylcholinesterase (AChE) small molecule antagonists: colormetric cell-based qHTS assay (AID 1347395; calls by dose curve; note: nearly all actives have a fitted effect of over 30% in size; note: potency is the fitted concentration of half-maximal effect)
Method in brief: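 Quantitative HTS in attached SH-SY5Y cells: 30 min compound exposure, then 90 min with acetylthiocholine and DTNB at 37 C; colour from thiocholine reports AChE activity.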

[15] = biological target: Progesterone receptor (Homo sapiens) (UniProt P06401); assay: qHTS assay to identify small molecule antagonists of the progesterone receptor (PR) signaling pathway (AID 1346795; active = well fitted inhibition curve with a large enough effect in the signal ratio in the repeat runs, not every such curve was filed as active; the % refers to the signal ratio)
Method in brief: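 After 6 hr plating at 37C in 2% stripped-serum medium, PR-UAS-bla HEK293T cells got compounds, then 1 nM R5020. Sixteen hours later, LiveBLAzer substrate was applied for 2 hr at room temperature and fluorescence was recorded.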

[16] = qHTS assay to identify small molecule agonists of the TGF-beta/Smad signaling pathway (AID 1346859; active = well fitted activation curve with a large enough effect in the signal ratio in the repeat runs, not every such curve was filed as active; the % refers to the signal ratio; note: series mostly up to about 77 µM)
Method in brief: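 Dual-wavelength fluorescence (460/530 nm emission) quantified beta-lactamase expression under the Smad binding element in HEK 293T cells following 5 hr compound treatment at 37 C.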

[17] = Human pregnane X receptor (PXR) small molecule agonists, qHTS cell viability counter screen (AID 1346977); note: nearly all actives have a fitted effect of over 50% in size; note: potency is the fitted concentration of half-maximal effect
Method in brief: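 HepG2 cells stably carrying the PXR-Luc reporter are cultured with 5% charcoal-stripped FBS and treated with compounds for 24hr. CellTiter-Fluor is added at 23hr and fluorescence is read after 1hr.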

[18] = biological target: Nuclear receptor subfamily 1 group I member 2 (Rattus norvegicus) (UniProt Q9R1A7); assay: Rat pregnane X receptor (rPXR) activation by small molecules, qHTS assay (AID 1346983); conditions: rPXR luciferase reporter cells, One-Glo luminescence, 24 h; max activation: active compounds read high; note: nearly all actives have a fitted effect of over 20% in size
Method in brief: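 Luminescent readout (One-Glo luciferase, 30 min room temperature) followed 24 hr compound treatment at 37 C of rPXR cells plated 2,000 per well and preincubated 5hr; qHTS format with compounds delivered in DMSO.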
% is set by controls: 0 for no effect and ±100 for the full control effect.

Chain of Thyrotropin-releasing hormone receptor (Homo sapiens) (P34981 whole entry, looked up): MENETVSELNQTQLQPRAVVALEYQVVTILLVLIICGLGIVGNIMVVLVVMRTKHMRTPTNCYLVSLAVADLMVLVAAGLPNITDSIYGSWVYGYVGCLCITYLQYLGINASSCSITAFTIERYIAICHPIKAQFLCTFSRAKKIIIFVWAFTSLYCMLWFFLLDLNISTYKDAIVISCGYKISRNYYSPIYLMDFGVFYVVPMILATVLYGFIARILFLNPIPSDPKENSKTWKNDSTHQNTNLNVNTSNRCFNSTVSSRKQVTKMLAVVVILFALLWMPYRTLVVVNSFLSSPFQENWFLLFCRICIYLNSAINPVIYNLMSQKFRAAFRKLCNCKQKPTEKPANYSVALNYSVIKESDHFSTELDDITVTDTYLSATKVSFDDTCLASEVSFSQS
Chain of Progesterone receptor (Homo sapiens) (P06401 whole entry, looked up): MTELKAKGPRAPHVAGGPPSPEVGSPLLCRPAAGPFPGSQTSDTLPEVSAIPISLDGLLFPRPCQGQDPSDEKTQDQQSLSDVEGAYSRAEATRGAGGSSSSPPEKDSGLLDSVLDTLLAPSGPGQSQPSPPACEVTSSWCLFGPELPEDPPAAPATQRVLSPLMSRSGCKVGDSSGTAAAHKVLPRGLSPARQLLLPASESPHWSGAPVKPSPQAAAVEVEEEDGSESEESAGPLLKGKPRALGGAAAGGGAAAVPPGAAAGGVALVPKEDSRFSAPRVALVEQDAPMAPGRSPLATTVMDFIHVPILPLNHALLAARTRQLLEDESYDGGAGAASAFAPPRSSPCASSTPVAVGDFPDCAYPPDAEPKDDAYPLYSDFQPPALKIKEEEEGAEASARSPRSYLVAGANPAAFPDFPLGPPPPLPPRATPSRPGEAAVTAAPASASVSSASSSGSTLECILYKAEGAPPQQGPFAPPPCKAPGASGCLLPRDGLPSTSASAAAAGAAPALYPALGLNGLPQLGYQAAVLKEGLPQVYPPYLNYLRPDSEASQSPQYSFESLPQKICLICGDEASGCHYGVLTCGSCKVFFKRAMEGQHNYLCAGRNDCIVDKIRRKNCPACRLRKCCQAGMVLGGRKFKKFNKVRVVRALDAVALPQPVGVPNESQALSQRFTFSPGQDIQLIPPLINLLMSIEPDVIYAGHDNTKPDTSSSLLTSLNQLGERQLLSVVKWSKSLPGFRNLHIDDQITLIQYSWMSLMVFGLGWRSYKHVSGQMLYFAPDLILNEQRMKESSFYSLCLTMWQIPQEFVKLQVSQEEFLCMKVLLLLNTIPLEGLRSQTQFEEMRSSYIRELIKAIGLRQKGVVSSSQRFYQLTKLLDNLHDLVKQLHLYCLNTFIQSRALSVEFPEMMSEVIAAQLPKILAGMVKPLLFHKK
Chain of Nuclear receptor subfamily 1 group I member 2 (Homo sapiens) (O75469 whole entry, looked up): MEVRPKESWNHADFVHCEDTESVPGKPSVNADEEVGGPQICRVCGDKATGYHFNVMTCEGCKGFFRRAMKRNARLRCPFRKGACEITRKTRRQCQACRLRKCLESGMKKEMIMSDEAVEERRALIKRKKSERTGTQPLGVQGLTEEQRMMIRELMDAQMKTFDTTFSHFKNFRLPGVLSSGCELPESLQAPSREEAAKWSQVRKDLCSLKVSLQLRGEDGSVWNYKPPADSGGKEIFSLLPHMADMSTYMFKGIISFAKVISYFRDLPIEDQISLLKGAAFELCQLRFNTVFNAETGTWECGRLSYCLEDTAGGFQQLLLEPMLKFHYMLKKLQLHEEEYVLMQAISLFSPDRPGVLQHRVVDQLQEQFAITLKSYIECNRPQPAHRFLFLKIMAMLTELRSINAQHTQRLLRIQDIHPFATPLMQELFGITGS
Chain of Acetylcholinesterase (Homo sapiens) (P22303 whole entry, looked up): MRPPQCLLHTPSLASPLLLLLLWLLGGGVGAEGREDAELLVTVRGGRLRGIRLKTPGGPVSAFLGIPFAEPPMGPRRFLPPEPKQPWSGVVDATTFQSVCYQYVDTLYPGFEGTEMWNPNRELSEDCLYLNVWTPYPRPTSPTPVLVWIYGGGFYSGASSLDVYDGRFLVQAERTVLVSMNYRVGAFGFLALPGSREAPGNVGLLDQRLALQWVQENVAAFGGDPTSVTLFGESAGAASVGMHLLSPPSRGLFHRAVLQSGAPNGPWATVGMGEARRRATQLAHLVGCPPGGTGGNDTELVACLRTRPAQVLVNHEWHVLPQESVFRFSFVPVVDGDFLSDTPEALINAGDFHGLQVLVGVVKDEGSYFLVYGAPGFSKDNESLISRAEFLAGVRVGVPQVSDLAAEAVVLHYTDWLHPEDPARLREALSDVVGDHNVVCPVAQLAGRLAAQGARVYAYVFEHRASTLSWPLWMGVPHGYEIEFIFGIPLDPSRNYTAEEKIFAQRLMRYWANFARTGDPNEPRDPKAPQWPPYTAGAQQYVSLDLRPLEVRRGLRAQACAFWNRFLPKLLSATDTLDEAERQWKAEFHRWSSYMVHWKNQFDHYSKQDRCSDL
Chain of Nuclear receptor subfamily 1 group I member 2 (Rattus norvegicus) (Q9R1A7 whole entry, looked up): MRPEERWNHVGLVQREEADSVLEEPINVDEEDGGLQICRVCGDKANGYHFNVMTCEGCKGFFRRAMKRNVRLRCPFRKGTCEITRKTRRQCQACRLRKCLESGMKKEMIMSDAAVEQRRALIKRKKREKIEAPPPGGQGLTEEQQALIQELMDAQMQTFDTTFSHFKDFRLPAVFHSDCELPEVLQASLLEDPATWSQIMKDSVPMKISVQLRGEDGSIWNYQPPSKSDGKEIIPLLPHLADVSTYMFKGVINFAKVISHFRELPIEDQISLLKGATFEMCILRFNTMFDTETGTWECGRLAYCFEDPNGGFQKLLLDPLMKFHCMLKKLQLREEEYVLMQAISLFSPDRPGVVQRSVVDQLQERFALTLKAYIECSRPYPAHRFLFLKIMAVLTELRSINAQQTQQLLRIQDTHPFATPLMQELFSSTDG

c1csc(-c2ccc(-c3cccs3)s2)c1
inactive: Potency [1] | Potency [2] | Potency [3] | Potency [4] | Potency [5] | Potency [6] | Potency [7] | Potency [8] | Potency [9] | Potency [10] | Potency [11] | Potency [12] | Potency [14]
active: Potency [13] 19.3 µM

CCCCC(CC)COC(=O)OOC(C)(C)C (stereo unspecified)
inactive: Potency [1] | Potency [15] | Potency [3] | Potency [4] | Potency [5] | Potency [6] | outcome [16] | Potency [7] | Potency [8] | Potency [9] | Potency [10] | Potency [11] | Potency [12] | Potency [13] | Potency [14]

CCOP(=S)(OCC)Oc1cc(C)nc(N(CC)CC)n1
active: Potency [13] 17.2 µM
inactive: Potency [1] | Potency [2] | Potency [4] | Potency [5] | Potency [6] | outcome [16] | Potency [7] | Potency [8] | Potency [17] | Potency [9] | Potency [10] | Potency [11] | Potency [12]

CCOP(=S)(NC(C)C)Oc1ccccc1C(=O)OC(C)C (stereo unspecified)
inactive: Potency [1] | Potency [2] | Potency [5] | Potency [6] | Potency [7] | Potency [8] | Potency [9] | Potency [11] | Potency [14]
active: Potency [10] 61.1 µM | Potency [13] 3.06 µM

[Cl][Hg][c]1ccccc1
inactive: Potency [9] | Potency [11] | Potency [13] | Potency [14]
active: Potency [1] 17.2 µM | Potency [3] 3.06 µM | Potency [4] 3.06 µM | Potency [5] 19.5 µM | Potency [6] 17.4 µM | Potency [17] 1.54 µM | Potency [10] 0.486 µM | Potency [12] 12.2 µM

CC#C[C@]1(O)CC[C@H]2[C@@H]3C[C@H](C)C4=CC(=O)CC[C@]4(C)[C@H]3CC[C@@]21C
active: Potency [13] 23.7 µM
inactive: Potency [1] | Potency [15] | Potency [5] | Potency [6] | outcome [16] | Potency [7] | Potency [8] | Potency [17] | Potency [9] | Potency [11] | Potency [12] | Potency [14]

C[C@]12C/C(=C/O)C(=O)C[C@@H]1CC[C@@H]1[C@@H]2CC[C@@]2(C)[C@H]1CC[C@]2(C)O
inactive: Potency [1] | Potency [5] | Potency [6] | Potency [7] | Potency [8] | Potency [17] | Potency [9] | Potency [11] | Potency [12] | max activation [18] 1.42% | Potency [14]
active: Potency [3] 69.2 µM | Potency [4] 77.7 µM | Potency [10] 43.7 µM

O=C(N[C@@H]1N=C(c2ccccc2F)c2cccc3c2N(CC3)C1=O)c1cc2ccccc2[nH]1
inactive: Potency [1] | Potency [3] | Potency [4] | Potency [5] | Potency [6] | outcome [16] | Potency [17] | Potency [10] | Potency [11] | Potency [12] | Potency [14]
active: Potency [8] 12 µM | Potency [13] 10.6 µM

Oc1cc(Cl)cc(Cl)c1
inactive: Potency [1] | Potency [5] | Potency [6] | outcome [16] | Potency [7] | Potency [8] | Potency [17] | Potency [11] | Potency [12] | Potency [14]
active: Potency [13] 69.3 µM

CC(Cc1ccccc1)N(C)Cc1ccco1 (stereo unspecified)
inactive: Potency [1] | Potency [3] | Potency [4] | Potency [5] | Potency [6] | outcome [16] | Potency [8] | Potency [17] | Potency [9] | Potency [10] | Potency [11] | Potency [12] | Potency [13] | Potency [14]

C=C(C)C(=O)[O][Sn]([CH2]CCC)([CH2]CCC)[CH2]CCC
active: Potency [1] 8.63 µM | Potency [3] 3.44 µM | Potency [4] 2.17 µM | Potency [5] 1.38 µM | Potency [6] 1.1 µM | Potency [7] 2.69 µM | Potency [8] 11 µM | Potency [9] 2.17 µM | Potency [10] 0.306 µM | Potency [11] 0.433 µM | Potency [13] 0.193 µM
inactive: Potency [14]

CC(=O)[O][Pb]([c]1ccccc1)([c]1ccccc1)[c]1ccccc1
active: Potency [1] 19.3 µM | Potency [3] 4.33 µM | Potency [4] 4.33 µM | Potency [5] 4.9 µM | Potency [6] 4.36 µM | Potency [17] 4.33 µM | Potency [9] 2.43 µM | Potency [10] 0.386 µM | Potency [11] 0.486 µM | Potency [12] 10.9 µM
inactive: Potency [13] | Potency [14]

COC(=O)/C=C(\C)OP(=O)(OC)OC
inactive: Potency [1] | Potency [3] | Potency [4] | Potency [6] | outcome [16] | Potency [7] | Potency [8] | Potency [17] | Potency [10] | Potency [11] | Potency [12] | Potency [13]
active: Potency [5] 0.174 µM | Potency [14] 2.24 µM

Cc1ccn2nc(S(=O)(=O)Nc3c(F)cccc3F)nc2n1
inactive: Potency [1] | Potency [3] | Potency [4] | Potency [5] | Potency [6] | outcome [16] | Potency [7] | Potency [8] | Potency [9] | Potency [10] | Potency [11] | Potency [12] | Potency [13] | Potency [14]

O=[N+]([O-])c1cc(C(F)(F)F)c(Cl)c([N+](=O)[O-])c1Nc1ncc(C(F)(F)F)cc1Cl
inactive: Potency [8] | Potency [9] | Potency [14]
active: Potency [1] 30.6 µM | Potency [3] 24.3 µM | Potency [4] 27.3 µM | Potency [5] 30.9 µM | Potency [6] 43.6 µM | Potency [7] 15.1 µM | Potency [17] 17.2 µM | Potency [10] 5.45 µM | Potency [12] 54.5 µM | Potency [13] 8.63 µM
